Over roughly 35,000 sequences, “fluorescence intensity (a.u.)” has its median near 10,000; the highest 2% begin near 52,000. Many of the other results were omitted from the sample, so the highest values are more common in it than they were.

This assay concerns the target T1, OsWOX13 (Oryza sativa, UniProt Q5QMM3 1-267).
T1 sequence: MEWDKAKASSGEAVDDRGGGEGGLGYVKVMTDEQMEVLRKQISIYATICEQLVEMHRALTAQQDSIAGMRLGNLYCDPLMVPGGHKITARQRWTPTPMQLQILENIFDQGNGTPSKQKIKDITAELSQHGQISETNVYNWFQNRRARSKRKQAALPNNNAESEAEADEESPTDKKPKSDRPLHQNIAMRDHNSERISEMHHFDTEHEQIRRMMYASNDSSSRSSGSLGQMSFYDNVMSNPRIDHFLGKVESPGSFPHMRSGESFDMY
Nature of the assay: protein-binding microarray (RPBM); PBS, 2% BSA, 51.3 ng/ul salmon testes DNA, 50 uM zinc acetate, 200 nM TF, 25 C, 1 h; high values mean tight binding. The following applies: protein: recombinant; tags: N-terminal polyhistidine and DsRed monomer fusion (pET32a); label: CyDye5-dUTP incorporated in the synthesized complementary strand; 3' TTTTT single-stranded linker to array surface; dsDNA, one strand shown. The method, boiled down:
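Binding signal is defined as the fluorescence intensity of each feature in arbitrary units, read on an Axon 4000B scanner. Transcription factors with N-terminal polyhistidine and DsRed fusions came from E. coli BL21-CodonPlus and were purified on Ni–NTA. They were incubated at 200 nM for 1 h at 25 °C on a custom Agilent array that had been made double-stranded with Cy5-dUTP, with 50 µM zinc acetate present, and the array was washed.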
On to “CAGATTAAAATTTCTGCTCAAGCTAGCCATCGATCATCTGCGGAGTCACCTAGTGCAG”, for which the binding signal is 3930 fluorescence intensity (a.u.).
Regarding “TAAGTATCCTTGATTGATTGCCTGATCGATCAGCTGCTAGCGGAGTCACCTAGTGCAG”, the binding signal is 55000 fluorescence intensity (a.u.).
Next, “AAGCCTAATTAATCCATCCTTAGCAGATGTGGGTTACCGTCGGAGTCACCTAGTGCAG”: 8630 fluorescence intensity (a.u.); “ATATAAATTTGGAACAAATTCAACATCATGTTATCCTAGGCGGAGTCACCTAGTGCAG”: 4060 fluorescence intensity (a.u.); “CCCCAAATCCCACTCCAATCACCACCGCTTCTTCTCCTCCCGGAGTCACCTAGTGCAG”: 6580 fluorescence intensity (a.u.).
On to “ACTCAATCTTATTAACTTAAATTGAACTTGAACAAGAGAACGGAGTCACCTAGTGCAG”, for which the binding signal is 22000 fluorescence intensity (a.u.).
In the case of “CAACAGATTAATGACATGTCAACAGCTGCATGCTCTAGCTCGGAGTCACCTAGTGCAG”, the binding signal was 14200 fluorescence intensity (a.u.).
Regarding “GTTTATGTTAGTGCTAGTGATTAGTACTTAAACATTCAGACGGAGTCACCTAGTGCAG”, the binding signal was 4010 fluorescence intensity (a.u.).
Consider “ACTTGACAGGAATTGCAGAAAGGCCCCTCGCCAAAACTCACGGAGTCACCTAGTGCAG”, for which the binding signal was 30900 fluorescence intensity (a.u.).
As for “TGTTAATCTTGCTGATTTTGTTATTGATTTTAATGCTATGCGGAGTCACCTAGTGCAG”, the binding signal was 17300 fluorescence intensity (a.u.).
As for “ATACTTGACAGGTTTTATGCATATAAGAAAATCTGTTTAACGGAGTCACCTAGTGCAG”, the binding signal was 7520 fluorescence intensity (a.u.).
On to “CAGTTATGTGATTGGACTATAAATACGATATATGTTGTGTCGGAGTCACCTAGTGCAG”, for which the binding signal is 28700 fluorescence intensity (a.u.).
As to “GGTAATGATTTAACACCACCTAATTTATTTTGAACAAGCTCGGAGTCACCTAGTGCAG”, the binding signal is 20500 fluorescence intensity (a.u.).
“ATGATTGAATCCTATAAAATCTTGTGAAATTCCTGTGAAACGGAGTCACCTAGTGCAG”: the binding signal is 52800 fluorescence intensity (a.u.).
As to “TTTTAAATTTAAAATAATTAAAACTCAATTAATAATTTGTCGGAGTCACCTAGTGCAG”, the binding signal was 31300 fluorescence intensity (a.u.).
Next, “TGTAATTTGTTCTTGTTATCATCAATCCCATATAAACTGGCGGAGTCACCTAGTGCAG”: 22300 fluorescence intensity (a.u.).
The figure for “ATCCATGATTAACAGTTGATTACTGTAGCAAATCATGGATCGGAGTCACCTAGTGCAG” is 34400 fluorescence intensity (a.u.); for “GGAGTTGATTGATGGACCTAGAATTGGTTGAGATCCTCAGCGGAGTCACCTAGTGCAG” it is 63700 fluorescence intensity (a.u.).
With “TCTGATTTAACTGCATTGCATTTGTGTCATTGACATGTGGCGGAGTCACCTAGTGCAG”, the binding signal was 42600 fluorescence intensity (a.u.).
Consider “AATAAATTGTGTGGAAATTTAGCTTGCCCAATCAGATTGACGGAGTCACCTAGTGCAG”, for which the binding signal is 16000 fluorescence intensity (a.u.).
The figure for “ACATATGTGATTAGTATCAGTTCATCAGTAGTCTTCCAATCGGAGTCACCTAGTGCAG” is 18500 fluorescence intensity (a.u.); for “CACATAATTGAACTGCTAATTTTATTCTAGTCGGAAGCACCGGAGTCACCTAGTGCAG” it is 54600 fluorescence intensity (a.u.); for “AAAACAAATTTTATTATAAATATACGTTTAACTAACTTAGCGGAGTCACCTAGTGCAG” it is 6070 fluorescence intensity (a.u.).
“AAGACGGTAATAGACTGTGCGAGTTGAACATGCAACTCTACGGAGTCACCTAGTGCAG”: the binding signal was 7360 fluorescence intensity (a.u.).
Next, “CTAGAAATTAGGTGATTAATTTATTAAACACAATATTGCCCGGAGTCACCTAGTGCAG”: 56900 fluorescence intensity (a.u.); “AGAAATTGAACGTGATTAACGGGGAGGGCACTAGTGAGGCCGGAGTCACCTAGTGCAG”: 53000 fluorescence intensity (a.u.).
Regarding “AAACTGATTCTTTGATTATTGACGTCTCATAGACCTACGTCGGAGTCACCTAGTGCAG”, the binding signal is 31600 fluorescence intensity (a.u.).
In the case of “TGTATGTGTGTACTCGTAATTAGTGAGAATTTAAATTCATCGGAGTCACCTAGTGCAG”, the binding signal was 3820 fluorescence intensity (a.u.).
The figure for “CACAATTCCTTCTAATTATTTGATAATCAAGTTTCTCCTTCGGAGTCACCTAGTGCAG” is 9620 fluorescence intensity (a.u.).
The figure for “TTATATTAATTGATGGTCATTATTGTTGGAGATTATATTGCGGAGTCACCTAGTGCAG” is 60800 fluorescence intensity (a.u.); for “AGTACTGTAGATAATAAAGTAAGTCACGAATAAAATAAATCGGAGTCACCTAGTGCAG” it is 50900 fluorescence intensity (a.u.); for “TTGAGCACTAATTAATCATTAGGTGGCCTAATCAACAGCTCGGAGTCACCTAGTGCAG” it is 22000 fluorescence intensity (a.u.).
Take “CTACTGATTGTATTGATTGGGTAGCTGGATTGAAGTTAATCGGAGTCACCTAGTGCAG”: the binding signal is 57000 fluorescence intensity (a.u.).
Regarding “TTCGATTGATTGATAGTTGATTGTGTGTTTACAATTGAACCGGAGTCACCTAGTGCAG”, the binding signal was 52600 fluorescence intensity (a.u.).
Consider “ACCCTAATTCTCCTAATCTCTTAGGAAATATGGAAGAAGCCGGAGTCACCTAGTGCAG”, for which the binding signal was 3170 fluorescence intensity (a.u.).
Turning to “GAATGGTCCAACAAGGAGACTGAGGAATGGTCAACACATTCGGAGTCACCTAGTGCAG”, the binding signal was 59700 fluorescence intensity (a.u.).
“ACTTGTTGAAAATTGATTGCTTTGTTGTTGTAGTGTTTACCGGAGTCACCTAGTGCAG”: the binding signal was 23600 fluorescence intensity (a.u.).
For the sequence “GTTTAAAGAAATTGATGAAAGAAAAGCTTCATTGTTGGCTCGGAGTCACCTAGTGCAG”, the binding signal is 6180 fluorescence intensity (a.u.).
With “ACTGAACAAATTGAGCATGGTGTATATGTCACATTTTCTACGGAGTCACCTAGTGCAG”, the binding signal was 6220 fluorescence intensity (a.u.).
“TAGGATTATGTTGGTGATGATGATGACTAGTGTGCCTGAACGGAGTCACCTAGTGCAG”: the binding signal was 4220 fluorescence intensity (a.u.).
Turning to “AATATGATTGCTTTGTGGGTGTATGGTTCATTTTCAATGGCGGAGTCACCTAGTGCAG”, the binding signal was 47700 fluorescence intensity (a.u.).
The figure for “TACGCCTGATTGGATCCCCACCCCTATCTCCACTGACTGTCGGAGTCACCTAGTGCAG” is 34100 fluorescence intensity (a.u.); for “TGCTGGATTGTATTGATGTGTGTGCTTACCTAGTATAAATCGGAGTCACCTAGTGCAG” it is 3580 fluorescence intensity (a.u.); for “CTTCTTGATTGATTTATACTAACTGCGCACACACTTTATTCGGAGTCACCTAGTGCAG” it is 55200 fluorescence intensity (a.u.).
With “CATGATTAGCCATAAGTGCTACAGTAACCCACATGTGCTACGGAGTCACCTAGTGCAG”, the binding signal was 34300 fluorescence intensity (a.u.).
“CCCTAGACAGATCAGCTTTGGTGTCTTGGTGGTTGTTGTCCGGAGTCACCTAGTGCAG”: the binding signal was 5440 fluorescence intensity (a.u.).

Source of the values: PMC7819943, “Rice protein-binding microarrays: a tool to detect cis-acting elements near promoter regions in rice”.
